From PubChem BioAssay (NCI) come the findings set out here.

The panel holds about 79,000 compounds, 15% with a hit somewhere; the sample as a whole holds those more often. A number with no mark means an inactive call. Active and inactive are the calls of the source. No stated cut-off is given here; in the data, active means growth inhibition above about 70%; inactive means the rest.

Test [1] in a line: NCI Yeast Anticancer Drug Screen. Data for the rad50 strain (AID 155).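 Further: 0% = growth of vehicle-only cultures of the same strain.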 The following applies: S. cerevisiae rad50 strain growth inhibition; at 50.0 µM; hits give high values. In short, it runs like this: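 Compounds were tested on a yeast strain with an engineered DNA damage repair alteration; the reported value is growth inhibition normalised to vehicle treatment.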
Test [2] in a line: NCI Yeast Anticancer Drug Screen. Data for the mec2-1 strain (AID 157). The following applies: S. cerevisiae mec2-1 strain, at 50.0 µM, hits give high values. The method in brief: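 Cells of the genetically defined mec2-1 yeast strain are incubated with test compound. Inhibition of growth is calculated against vehicle-treated controls.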
Test [3] in a line: NCI Yeast Anticancer Drug Screen. Data for the sgs1 mgt1 strain (AID 161).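 Further: 0% = growth of cultures given vehicle only.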 The following applies: S. cerevisiae sgs1 mgt1 strain, at 50.0 µM, hits give high values. The method in brief: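 Read-out: growth inhibition vs vehicle controls. Cells: mutant yeast strain deficient in DNA damage repair.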
The nature of test [4]: NCI Yeast Anticancer Drug Screen. Data for the cln2 rad14 strain (AID 165).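 Further: 0% = growth equal to vehicle treated cultures.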 The following applies: S. cerevisiae cln2 rad14 strain, at 50.0 µM, hits give high values. In short, it runs like this: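 The screen exposed genetically defined yeast (cln2 rad14) to test compounds and scored growth inhibition relative to vehicle-treated controls.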
Test [5] in a line: NCI Yeast Anticancer Drug Screen. Data for the bub3 strain (AID 167). The following applies: S. cerevisiae bub3 mutant strain, at 50.0 µM, hits give high values. In short, it runs like this: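 Growth of a checkpoint-deficient yeast mutant is measured after compound exposure. Values represent inhibition relative to vehicle.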
Test [6] can be described thus: NCI Yeast Anticancer Drug Screen. Data for the mlh1 rad18 strain (AID 175). The following applies: S. cerevisiae mlh1 rad18 strain growth inhibition; at 50.0 µM; hits give high values. In short, it runs like this:
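Compound-treated yeast growth, normalised to vehicle controls. Strain bears defined DNA repair mutations.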

Take `CCCCN=NNc1cn(C2OC(CO)C(O)C2O)c(=O)[nH]c1=O` (stereo not given): the growth inhibition in test [1] was -22.4%; in test [2], 0.9%; in test [3], 4.85%; in test [4], 13.3%; in test [5] it was 10.8%; in test [6], 21.8%.

As to `O=C(NC(=Nc1ccccc1)SCSC(=Nc1ccccc1)NC(=O)c1ccco1)c1ccco1`, the growth inhibition was -5.85% in test [1]; -7.9% in test [2]; -45.7% in test [3]; 12.7% in test [4]; -4.7% in test [5]; -12.4% in test [6].

Take `COC(=O)CCC(=O)Nc1ccccc1C(F)(F)F`: the growth inhibition in test [1] was -8.55%; in test [2], 5.3%; in test [3], 7.65%; in test [4], 3.2%; in test [5] it was 8.45%; in test [6], 1%.

With `N#Cc1cccc(CC(O)(c2ccccc2)c2ccccc2)c1`, the growth inhibition in test [1] was 19.6%; in test [2] it was 19.9%; in test [3], 5.1%; in test [4] it was 11%; in test [5], 20.5%; in test [6], 18.4%.

Consider `COc1c(NC(=O)c2ccc(Cl)c(Cl)c2)cccc1[N+](=O)[O-]`, for which the growth inhibition in test [1] was 7.6%; in test [2], -9.1%; in test [3], 3.35%; in test [4], -2.85%; in test [5], 1.3%; in test [6] it was -1.3%.

For the compound `COc1ccc(N2C(=O)C3c4[nH]c5ccccc5c4C4CCCCCCCCCC4C3C2=O)cc1` (stereo not given), the growth inhibition in test [1] was -6.15%; in test [2], -25.9%; in test [3], 0%; in test [4], -39.6%; in test [5] it was -15.3%; in test [6], -30.2%.

With `O=C(O)CC1CC2CC(=O)C1C2` (stereo not given), the growth inhibition was -28.1% in test [1]; -30.7% in test [2]; -14.7% in test [3]; -1.2% in test [4]; -23.6% in test [5]; 12.2% in test [6].

Consider `CC(=O)C(=C(c1ccccc1)c1ccccc1)c1ccccc1`, for which the growth inhibition in test [1] is -51.4%; in test [2], -7.8%; in test [3] it was -32.9%; in test [4], -1.4%; in test [5], -46.6%; in test [6], 7.6%.

Regarding `CC1c2ccc3ccccc3c2C(=O)c2cccc(Cl)c21` (stereo not given), the growth inhibition in test [1] was 0.45%; in test [2], 31.9%; in test [3], 14.7%; in test [4], -42.6%; in test [5] it was -5.65%; in test [6], -1.65%.

With `CC(=O)OCC(OC(C)=O)C1OC(OCc2ccccc2)C(OC(C)=O)C(OC(C)=O)C1OC(C)=O` (stereo not given), the growth inhibition is -10.1% in test [1]; -4.2% in test [2]; -17.6% in test [3]; 44% in test [4]; -3% in test [5]; -5.85% in test [6].

As for `CN(/N=C/c1ccc(Cl)c(Cl)c1)C1=NCCCCN1`, the growth inhibition is 1.45% in test [1]; -13.8% in test [2]; 2.15% in test [3]; -6.95% in test [4]; -15.8% in test [5]; -2.8% in test [6].

Take `O=c1[nH]c(Nc2cccc(Br)c2)nc2nc[nH]c12`: the growth inhibition is -53.2% in test [1]; -8.65% in test [2]; -23.9% in test [3]; -45.4% in test [4]; -5.9% in test [5]; -37.5% in test [6].

In the case of `CC(=O)N(CN1C(=O)CCC1C(=O)O)c1ccccc1Cl` (stereo not given), the growth inhibition was 10.3% in test [1]; 14.4% in test [2]; -13.6% in test [3]; -4.35% in test [4]; -3.85% in test [5]; -40.5% in test [6].

In the case of `CN(C)c1ccc(C=C2/C(=N\O)c3ccccc3/C2=N/O)cc1`, the growth inhibition was -1.5% in test [1]; 38.1% in test [2]; 39% in test [3]; -8.2% in test [4]; 34.2% in test [5]; 48.1% in test [6].

For the compound `Cn1c2ccccc2c2c(-c3ccccc3)cc3c(c21)C(=O)C=CC3=O`, the growth inhibition is -15.3% in test [1]; -10.6% in test [2]; 3.8% in test [3]; 16.2% in test [4]; -25.9% in test [5]; 7.95% in test [6].

In the case of `CCCCCCCCCCCCCCCCCC(=O)NCCCNCCCNC(=O)CCCCCCCCCCCCCCCCC`, the growth inhibition is -10.9% in test [1]; -21.4% in test [2]; -12.2% in test [3]; 7.55% in test [4]; -17.5% in test [5]; -13.6% in test [6].

Turning to `Cc1c(C2CCSc3ccccc3N2)sc2ccccc12` (stereo not given), the growth inhibition in test [1] was -17.2%; in test [2], -27.4%; in test [3], 11.3%; in test [4], 14.6%; in test [5], 4.65%; in test [6], 7.2%.

For `C[C@@H]1CC[C@@H](C)[C@](C)(CCc2ccoc2)C/C=C\C=C/1C(=O)O`, the growth inhibition in test [1] is 85.2% (active); in test [2] it was 85.8% (active); in test [3], 73.8% (active); in test [4] it was 84.7% (active); in test [5], 68.8%; in test [6], 78.2% (active).

As to `CC(C)(C(=O)O)C(=O)O`, the growth inhibition was 6.9% in test [1]; 3.25% in test [2]; 0.6% in test [3]; 8.2% in test [4]; 21.4% in test [5]; 3.1% in test [6].

For the compound `Cc1ccc(NC(=S)N(CCC#N)C2CCCCC2)cc1`, the growth inhibition was -7.6% in test [1]; -10.1% in test [2]; 16.2% in test [3]; 6.95% in test [4]; 6.3% in test [5]; 0.85% in test [6].
